According to ChEMBL document CHEMBL2218924, “A broad activity screen in support of a chemogenomic map for kinase signalling research and drug discovery” (Biochem J, 2013):

How the values were obtained:
[1] = molecular target: T1, Ephrin type-A receptor 3 (Homo sapiens) (UniProt P29320); conditions: at 10 µM
T1 sequence (whole entry): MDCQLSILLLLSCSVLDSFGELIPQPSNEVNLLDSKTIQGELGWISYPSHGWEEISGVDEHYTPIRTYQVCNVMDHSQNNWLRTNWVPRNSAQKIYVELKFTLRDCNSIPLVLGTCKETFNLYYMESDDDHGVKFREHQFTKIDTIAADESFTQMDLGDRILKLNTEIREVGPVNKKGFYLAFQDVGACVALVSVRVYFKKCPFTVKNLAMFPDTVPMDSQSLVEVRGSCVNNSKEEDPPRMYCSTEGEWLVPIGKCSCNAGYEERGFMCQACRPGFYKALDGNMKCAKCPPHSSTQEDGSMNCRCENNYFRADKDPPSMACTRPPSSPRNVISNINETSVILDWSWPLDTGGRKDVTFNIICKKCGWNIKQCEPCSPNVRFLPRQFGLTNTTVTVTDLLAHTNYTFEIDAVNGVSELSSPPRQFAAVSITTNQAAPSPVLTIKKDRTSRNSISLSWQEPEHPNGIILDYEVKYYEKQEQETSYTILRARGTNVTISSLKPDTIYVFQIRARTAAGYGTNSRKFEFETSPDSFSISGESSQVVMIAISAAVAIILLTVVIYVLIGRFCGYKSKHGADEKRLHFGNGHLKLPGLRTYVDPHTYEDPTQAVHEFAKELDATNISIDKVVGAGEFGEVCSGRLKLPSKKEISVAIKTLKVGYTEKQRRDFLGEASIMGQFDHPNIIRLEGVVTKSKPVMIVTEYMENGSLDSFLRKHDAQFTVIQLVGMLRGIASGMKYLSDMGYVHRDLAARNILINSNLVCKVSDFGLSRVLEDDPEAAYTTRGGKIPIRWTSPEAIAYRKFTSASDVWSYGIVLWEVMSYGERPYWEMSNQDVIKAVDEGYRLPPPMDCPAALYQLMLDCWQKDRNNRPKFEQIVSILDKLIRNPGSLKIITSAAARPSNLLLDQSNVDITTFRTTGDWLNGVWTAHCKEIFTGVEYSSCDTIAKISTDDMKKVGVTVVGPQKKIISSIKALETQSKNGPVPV

[2] = molecular target: Ephrin type-A receptor 4 (Homo sapiens) (UniProt P54764); conditions: at 1 µM
[3] = molecular target: Ephrin type-A receptor 4 (Homo sapiens) (UniProt P54764); conditions: at 10 µM
[4] = molecular target: Ephrin type-A receptor 5 (Homo sapiens) (UniProt P54756); conditions: at 1 µM
[5] = molecular target: Ephrin type-A receptor 5 (Homo sapiens) (UniProt P54756); conditions: at 10 µM
[6] = molecular target: Ephrin type-A receptor 7 (Homo sapiens) (UniProt Q15375); conditions: at 1 µM
[7] = molecular target: Ephrin type-A receptor 7 (Homo sapiens) (UniProt Q15375); conditions: at 10 µM
[8] = molecular target: T2, Ephrin type-A receptor 8 (Homo sapiens) (UniProt P29322); conditions: at 1 µM
T2 sequence (whole entry): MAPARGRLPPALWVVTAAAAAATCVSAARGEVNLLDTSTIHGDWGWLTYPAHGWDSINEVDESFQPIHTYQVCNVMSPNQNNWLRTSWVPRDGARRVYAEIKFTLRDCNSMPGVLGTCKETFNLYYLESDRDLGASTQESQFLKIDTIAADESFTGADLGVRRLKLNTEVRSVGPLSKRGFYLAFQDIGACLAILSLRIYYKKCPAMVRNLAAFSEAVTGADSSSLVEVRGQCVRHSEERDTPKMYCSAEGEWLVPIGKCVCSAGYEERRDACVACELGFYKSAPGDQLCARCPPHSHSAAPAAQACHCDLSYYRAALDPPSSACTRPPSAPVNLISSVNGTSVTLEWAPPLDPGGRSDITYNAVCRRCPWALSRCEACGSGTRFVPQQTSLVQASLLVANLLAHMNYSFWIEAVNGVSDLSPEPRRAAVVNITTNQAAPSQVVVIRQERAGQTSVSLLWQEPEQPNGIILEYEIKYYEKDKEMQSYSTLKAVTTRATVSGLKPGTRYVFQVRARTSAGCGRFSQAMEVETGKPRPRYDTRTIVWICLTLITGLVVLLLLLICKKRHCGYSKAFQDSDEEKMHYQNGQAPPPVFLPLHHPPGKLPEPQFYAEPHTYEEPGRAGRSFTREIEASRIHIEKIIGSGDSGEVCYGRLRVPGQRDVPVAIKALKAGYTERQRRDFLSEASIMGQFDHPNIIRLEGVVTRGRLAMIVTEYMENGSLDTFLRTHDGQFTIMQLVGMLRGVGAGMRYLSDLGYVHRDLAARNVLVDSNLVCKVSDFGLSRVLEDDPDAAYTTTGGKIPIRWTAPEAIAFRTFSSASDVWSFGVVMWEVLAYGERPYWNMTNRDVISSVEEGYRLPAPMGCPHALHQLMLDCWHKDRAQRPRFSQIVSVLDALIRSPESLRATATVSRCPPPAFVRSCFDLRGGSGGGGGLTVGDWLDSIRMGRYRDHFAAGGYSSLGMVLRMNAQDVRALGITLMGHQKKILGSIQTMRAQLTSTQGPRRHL

[9] = molecular target: T2, Ephrin type-A receptor 8 (Homo sapiens); conditions: at 10 µM
[10] = molecular target: T3, Ephrin type-B receptor 1 (Homo sapiens) (UniProt P54762); conditions: at 1 µM
T3 sequence (whole entry): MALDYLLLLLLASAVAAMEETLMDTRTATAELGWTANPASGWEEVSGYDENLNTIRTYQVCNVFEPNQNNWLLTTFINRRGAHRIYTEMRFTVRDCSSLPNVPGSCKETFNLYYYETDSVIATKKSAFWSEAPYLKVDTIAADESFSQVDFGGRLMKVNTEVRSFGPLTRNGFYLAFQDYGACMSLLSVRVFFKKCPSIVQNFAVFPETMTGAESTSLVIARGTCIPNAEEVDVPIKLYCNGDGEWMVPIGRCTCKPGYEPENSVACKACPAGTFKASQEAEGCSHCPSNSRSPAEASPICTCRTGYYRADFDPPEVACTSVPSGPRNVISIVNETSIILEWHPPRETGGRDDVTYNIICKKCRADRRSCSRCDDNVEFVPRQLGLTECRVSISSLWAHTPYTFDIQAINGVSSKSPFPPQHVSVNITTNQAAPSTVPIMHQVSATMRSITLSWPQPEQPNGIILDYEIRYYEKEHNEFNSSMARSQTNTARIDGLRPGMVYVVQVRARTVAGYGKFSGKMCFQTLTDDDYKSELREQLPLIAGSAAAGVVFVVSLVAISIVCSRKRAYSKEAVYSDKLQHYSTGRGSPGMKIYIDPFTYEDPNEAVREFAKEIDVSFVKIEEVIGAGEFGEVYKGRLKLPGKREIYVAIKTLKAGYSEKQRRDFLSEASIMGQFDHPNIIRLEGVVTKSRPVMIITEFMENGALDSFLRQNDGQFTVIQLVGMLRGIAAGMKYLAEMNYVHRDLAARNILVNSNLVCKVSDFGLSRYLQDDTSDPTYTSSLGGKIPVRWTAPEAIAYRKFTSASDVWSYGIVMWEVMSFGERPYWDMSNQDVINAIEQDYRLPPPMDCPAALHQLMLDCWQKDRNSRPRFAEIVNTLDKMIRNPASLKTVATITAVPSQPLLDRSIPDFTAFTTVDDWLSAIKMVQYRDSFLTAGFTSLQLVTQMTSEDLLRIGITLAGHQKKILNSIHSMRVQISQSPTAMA

Sequence of Ephrin type-A receptor 5 (Homo sapiens) (P54756 whole entry): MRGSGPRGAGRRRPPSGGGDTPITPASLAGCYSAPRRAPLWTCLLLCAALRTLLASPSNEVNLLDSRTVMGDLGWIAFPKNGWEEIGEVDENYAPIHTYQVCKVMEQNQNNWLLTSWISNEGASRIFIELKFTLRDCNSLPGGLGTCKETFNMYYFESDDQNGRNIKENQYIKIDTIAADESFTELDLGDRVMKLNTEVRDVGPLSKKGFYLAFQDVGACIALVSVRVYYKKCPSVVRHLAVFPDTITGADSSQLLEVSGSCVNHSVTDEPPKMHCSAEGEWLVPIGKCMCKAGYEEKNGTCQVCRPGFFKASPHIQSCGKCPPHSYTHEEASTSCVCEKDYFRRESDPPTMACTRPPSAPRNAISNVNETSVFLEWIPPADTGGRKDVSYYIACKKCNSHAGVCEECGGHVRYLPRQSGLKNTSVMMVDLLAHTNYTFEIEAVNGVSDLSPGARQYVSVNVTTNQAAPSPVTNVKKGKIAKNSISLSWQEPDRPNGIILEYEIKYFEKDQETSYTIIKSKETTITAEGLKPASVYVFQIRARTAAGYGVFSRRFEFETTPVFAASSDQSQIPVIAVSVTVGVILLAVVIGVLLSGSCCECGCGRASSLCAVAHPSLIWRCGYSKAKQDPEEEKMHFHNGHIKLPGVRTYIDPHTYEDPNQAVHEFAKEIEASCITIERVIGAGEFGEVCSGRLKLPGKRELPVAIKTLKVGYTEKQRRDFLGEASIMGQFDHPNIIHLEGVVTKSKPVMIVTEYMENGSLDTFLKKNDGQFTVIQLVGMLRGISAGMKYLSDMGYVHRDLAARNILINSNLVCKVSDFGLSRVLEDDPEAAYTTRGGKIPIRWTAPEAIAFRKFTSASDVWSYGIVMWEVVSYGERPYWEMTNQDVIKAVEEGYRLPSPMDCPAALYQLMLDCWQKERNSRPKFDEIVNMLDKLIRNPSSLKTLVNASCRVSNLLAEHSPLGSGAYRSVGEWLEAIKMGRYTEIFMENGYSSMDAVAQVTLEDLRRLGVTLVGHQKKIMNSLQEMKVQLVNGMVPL
Sequence of Ephrin type-A receptor 4 (Homo sapiens) (P54764 whole entry): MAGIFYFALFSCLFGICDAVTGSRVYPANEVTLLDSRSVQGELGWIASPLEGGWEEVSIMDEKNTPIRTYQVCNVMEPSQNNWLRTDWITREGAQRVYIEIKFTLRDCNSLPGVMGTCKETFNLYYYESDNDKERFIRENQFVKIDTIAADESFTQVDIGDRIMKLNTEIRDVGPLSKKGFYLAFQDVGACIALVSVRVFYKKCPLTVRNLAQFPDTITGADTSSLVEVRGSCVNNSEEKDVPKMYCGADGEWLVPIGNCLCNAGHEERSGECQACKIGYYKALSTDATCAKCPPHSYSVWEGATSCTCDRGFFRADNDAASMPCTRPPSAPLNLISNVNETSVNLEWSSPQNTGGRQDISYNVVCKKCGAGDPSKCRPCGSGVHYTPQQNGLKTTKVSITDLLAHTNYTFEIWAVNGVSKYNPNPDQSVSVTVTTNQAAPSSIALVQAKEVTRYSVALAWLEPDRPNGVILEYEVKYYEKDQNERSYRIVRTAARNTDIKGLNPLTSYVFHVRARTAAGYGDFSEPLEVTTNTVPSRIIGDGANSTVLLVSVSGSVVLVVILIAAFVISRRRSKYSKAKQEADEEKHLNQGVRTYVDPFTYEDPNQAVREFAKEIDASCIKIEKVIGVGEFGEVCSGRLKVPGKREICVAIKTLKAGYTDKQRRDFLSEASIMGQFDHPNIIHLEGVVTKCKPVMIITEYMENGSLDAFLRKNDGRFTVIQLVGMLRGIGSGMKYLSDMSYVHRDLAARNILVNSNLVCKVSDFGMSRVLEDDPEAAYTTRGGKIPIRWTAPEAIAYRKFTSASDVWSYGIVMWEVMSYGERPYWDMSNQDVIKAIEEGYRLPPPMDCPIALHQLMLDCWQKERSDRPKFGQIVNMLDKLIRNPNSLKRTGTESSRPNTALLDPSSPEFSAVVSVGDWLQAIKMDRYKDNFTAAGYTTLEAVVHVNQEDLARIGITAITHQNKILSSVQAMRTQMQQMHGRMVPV
Sequence of Ephrin type-A receptor 7 (Homo sapiens) (Q15375 28-998 limits assumed): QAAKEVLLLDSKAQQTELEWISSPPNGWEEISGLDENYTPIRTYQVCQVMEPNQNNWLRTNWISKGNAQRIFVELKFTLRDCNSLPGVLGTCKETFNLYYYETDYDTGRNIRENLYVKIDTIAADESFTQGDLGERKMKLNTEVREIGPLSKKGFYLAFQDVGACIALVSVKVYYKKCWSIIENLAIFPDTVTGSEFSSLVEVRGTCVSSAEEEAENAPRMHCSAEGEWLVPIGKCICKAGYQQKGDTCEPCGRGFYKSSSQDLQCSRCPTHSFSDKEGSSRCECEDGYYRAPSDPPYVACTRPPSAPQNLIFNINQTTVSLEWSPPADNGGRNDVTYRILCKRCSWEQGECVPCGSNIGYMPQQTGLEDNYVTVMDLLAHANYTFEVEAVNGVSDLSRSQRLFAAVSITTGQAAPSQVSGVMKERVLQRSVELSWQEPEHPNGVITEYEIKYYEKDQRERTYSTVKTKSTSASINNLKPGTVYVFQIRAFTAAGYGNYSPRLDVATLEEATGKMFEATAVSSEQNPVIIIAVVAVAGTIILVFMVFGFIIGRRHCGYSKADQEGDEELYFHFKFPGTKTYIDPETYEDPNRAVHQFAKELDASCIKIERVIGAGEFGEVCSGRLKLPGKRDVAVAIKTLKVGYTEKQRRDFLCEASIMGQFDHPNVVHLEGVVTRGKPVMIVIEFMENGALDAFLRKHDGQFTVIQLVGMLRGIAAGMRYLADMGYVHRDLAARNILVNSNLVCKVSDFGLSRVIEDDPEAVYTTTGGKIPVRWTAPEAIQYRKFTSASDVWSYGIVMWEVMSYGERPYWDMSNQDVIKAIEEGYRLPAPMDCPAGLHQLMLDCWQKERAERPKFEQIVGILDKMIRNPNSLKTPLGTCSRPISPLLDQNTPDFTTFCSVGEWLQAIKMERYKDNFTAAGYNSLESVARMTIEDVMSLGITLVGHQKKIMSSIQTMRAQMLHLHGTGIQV

CC(C)n1cnc2c(NCc3ccccc3)nc(NCCCO)nc21
residual activity [1]: 101% | residual activity [2]: 109% | residual activity [3]: 104% | residual activity [4]: 96% | residual activity [5]: 84% | residual activity [6]: 84% | residual activity [7]: 78% | residual activity [8]: 97% | residual activity [9]: 94% | residual activity [10]: 93%
